Source: PubChem BioAssay (EPA / NIEHS)
Records with an inconclusive call do not appear. The source made the active and inactive calls. Rule for the calls, unless noted: active = hit-call score of the fitted dose curve at least 0.9, where 1 is the maximum; inactive = score below 0.9.

Experiments:
[1] = read-out: Tissue Factor, F3 (gene 2152); assay: BSK_LPS_TissueFactor: BioMAP Diversity Plus: LPS Assay for Tissue Factor Biomarker Activity (AID 2283084); details: primary human HUVEC with PBMC; actives raise or lower the signal
Outline: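 Compound was added to an endothelial cell/PBMC co-culture, and after 24 h tissue factor (CD142) was read by ELISA. Gain or loss of signal was fitted against a DMSO baseline, and parallel SRB staining (560 nm) tracked overt cytotoxicity.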

[2] = read-out: Tumor necrosis factor (Homo sapiens) (UniProt P01375); assay: BSK_LPS_TNFa: BioMAP Diversity Plus: LPS Assay for Tumour Necrosis Factor alpha (TNFa) Biomarker Activity (AID 2283085); details: primary human HUVEC with PBMC; actives raise or lower the signal;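 for AC50: TNFa protein level quantified by ELISA in the co-culture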
Outline: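 TNFa was quantified by ELISA in LPS-activated co-cultures of human endothelial cells and PBMC, 24 h post-dosing. Both increases and decreases versus DMSO were fitted.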

[3] = read-out: Vascular cell adhesion molecule 1 (VCAM1), VCAM1 (gene 7412); assay: BSK_LPS_VCAM1: BioMAP Diversity Plus: LPS Assay for Vascular cell adhesion molecule 1 (VCAM1) Biomarker Activity (AID 2283086); details: primary human HUVEC with PBMC; actives raise or lower the signal
Outline: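 VCAM-1 quantified by ELISA in an LPS-activated co-culture of human endothelial cells and peripheral blood mononuclear cells, read 24 h post-treatment. Fitted in both directions versus DMSO; parallel SRB staining flags overt cytotoxicity.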

[4] = read-out: CD38, CD38 (gene 952); assay: BSK_SAg_CD38: BioMAP Diversity Plus: SAg Assay for CD38 Biomarker Activity (AID 2283087); details: primary human HUVEC with PBMC; actives raise or lower the signal
Outline: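 CD38 quantified by ELISA (fluorescence) in a superantigen-activated endothelial cell–PBMC co-culture at 24 h post-dose. Activity fitted in both directions relative to DMSO; parallel SRB and Alamar Blue cytotoxicity read-outs.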

[5] = read-out: CD40, CD40 (gene 958); assay: BSK_SAg_CD40: BioMAP Diversity Plus: SAg Assay for CD40 Biomarker Activity (AID 2283088); details: primary human HUVEC with PBMC; actives raise or lower the signal
Outline: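 CD40 is measured by fluorescence ELISA in an endothelial/PBMC primary human co-culture at 24 h post-dose. Fitting is bidirectional, DMSO baseline. Parallel SRB staining (560 nm) flags cytotoxicity.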

[6] = read-out: CD69, CD69 (gene 969); assay: BSK_SAg_CD69: BioMAP Diversity Plus: SAg Assay for CD69 Biomarker Activity (AID 2283089); details: primary human HUVEC with PBMC; actives raise or lower the signal;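 for AC50: cell surface CD69 protein quantified by ELISA with fluorescence detection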
Outline: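 Values derive from bidirectional fitting relative to DMSO vehicle. Cells: umbilical vein endothelium plus peripheral blood mononuclear cells, treated 24 h before fluorescent ELISA for CD69.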

[7] = read-out: Monocyte Chemoattractant Protein-1 (MCP1), CCL2 (gene 6347); assay: BSK_SAg_MCP1: BioMAP Diversity Plus: SAg Assay for Monocyte Chemoattractant Protein-1 (MCP1) Biomarker Activity (AID 2283090); details: primary human HUVEC with PBMC; actives raise or lower the signal
Outline: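 Values derive from bidirectional fitting of ELISA-measured MCP1 against DMSO controls. Readings were taken 24 h after dosing human vascular endothelial cells co-cultured with peripheral blood mononuclear cells under superantigen stimulation.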

[8] = read-out: E-selectin (Homo sapiens) (UniProt P16581); assay: BSK_SAg_Eselectin: BioMAP Diversity Plus: SAg Assay for Eselectin Biomarker Activity (AID 2283091); details: primary human HUVEC with PBMC; actives raise or lower the signal
Outline: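 Cell-surface E-selectin is read by ELISA at 24 h in the SAg co-culture of HUVEC and PBMC. Curves are fitted in both directions relative to DMSO. Parallel SRB total-protein staining tracks overt toxicity.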

[9] = read-out: Monokine induced gamma interferon (MIG), CXCL9 (gene 4283); assay: BSK_SAg_MIG: BioMAP Diversity Plus: SAg Assay for Monokine induced gamma interferon (MIG) Biomarker Activity (AID 2283092); details: primary human HUVEC with PBMC; actives raise or lower the signal
Outline: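 Values reflect bidirectional fitting of ELISA-measured MIG against DMSO vehicle, taken 24 h after dosing of a co-culture of human umbilical vein endothelial cells and peripheral blood mononuclear cells.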

[10] = BSK_SAg_PBMCCytotoxicity: PBMC Cytotoxicity Assessment in the BioMAP Diversity Plus: SAg Assay (AID 2283093); details: primary human HUVEC with PBMC;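 note: PBMC viability measured as Alamar Blue reduction fluorescence at 546/580 nm; fitted both ways against DMSO so a hit may be loss or gain of signal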;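 for AC50: PBMC superantigen activated with SEB plus TSST-1 one hour after compound addition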
Outline: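 Alamar Blue reduction (6 h, 546/580 nm) reports PBMC cytotoxicity after 90 h superantigen activation (SEB, TSST-1; 20 ng/mL final each) with 1 h compound pre-treatment. Gain or loss of signal fitted versus DMSO.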

[11] = read-out: Interleukin-8 (IL8), CXCL8 (gene 3576); assay: BSK_SAg_IL8: BioMAP Diversity Plus: SAg Assay for Interleukin-8 (IL8) Biomarker Activity (AID 2283094); details: primary human HUVEC with PBMC; actives raise or lower the signal
Outline: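 ELISA readout of IL-8 from a superantigen-activated endothelial/PBMC primary human co-culture, taken 24 h post-dosing and fitted in both directions against DMSO; parallel SRB total-protein staining flags overt cytotoxicity.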

[12] = BSK_SAg_Proliferation: Cell Proliferation Assessment in the BioMAP Diversity Plus: SAg Assay (AID 2283095); details: primary human HUVEC with PBMC;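 note: relative cell number as total protein by SRB absorbance in sub-confluent culture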
Outline: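 Relative cell number in the endothelial cell/PBMC co-culture was quantified at 96 h by SRB staining (0.1% SRB, 10% TCA fixation, read at 560 nm). Curves were fitted in both directions relative to DMSO baseline.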

[13] = BSK_SAg_SRB: Viability Assessment in the BioMAP Diversity Plus: SAg Assay (AID 2283096); details: primary human HUVEC with PBMC;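 note: cells read one day after compound addition; hits may be either gain or loss of signal compared with DMSO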
Outline: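 This overt-cytotoxicity endpoint quantifies protein in human endothelial/PBMC co-cultures at 24 h using SRB absorbance (560 nm) after trichloroacetic acid fixation. Values reflect signal change from the DMSO negative control, fitted bidirectionally.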

[14] = molecular target: human CYP19A1, CYP19A1 (gene 1588) (UniProt P11511); assay: NVS_ADME_hCYP19A1: NovaScreen (NVS) CYP450-related Enzyme Activity (ADME) Assay for human CYP19A1 (AID 2283098; active = hit-call score of the fitted dose curve at least 0.9, where 1 is the maximum)
Outline: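 Compounds were first screened at 10 uM in duplicate against purified enzyme, with a fluorogenic substrate and fluorescence intensity detection after 0.5 h. Inhibition appears as reduced signal against acetonitrile control.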

[15] = molecular target: human CYP2D6, CYP2D6 (gene 1565) (UniProt P10635); assay: NVS_ADME_hCYP2D6: NovaScreen (NVS) CYP450-related Enzyme Activity (ADME) Assay for human CYP2D6 (AID 2283107; active = hit-call score of the fitted dose curve at least 0.9, where 1 is the maximum)
Outline: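 Fluorescence readout of recombinant CYP2D6 (insect-cell derived) activity after 1 h incubation with test chemical. Acetonitrile served as baseline, loss-of-signal direction. Single-concentration duplicate screening at 10 uM preceded concentration-response retesting.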

[16] = molecular target: Cytochrome P450 3A4 (Homo sapiens) (UniProt P08684); assay: NVS_ADME_hCYP3A4: NovaScreen (NVS) CYP450-related Enzyme Activity (ADME) Assay for human CYP3A4 (AID 2283110; active = hit-call score of the fitted dose curve at least 0.9, where 1 is the maximum)
Outline: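 Activity is derived from decreased fluorescence intensity relative to acetonitrile, measured 0.33 hour after dosing insect-cell-expressed CYP3A4 in a cell-free format. Screening used 10 uM in duplicate before concentration-response follow-up.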

[17] = molecular target: human CYP2A6, CYP2A6 (gene 1548) (UniProt P11509); assay: NVS_ADME_hCYP2A6: NovaScreen (NVS) CYP450-related Enzyme Activity (ADME) Assay for human CYP2A6 (AID 2283099; active = hit-call score of the fitted dose curve at least 0.9, where 1 is the maximum)
Outline: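 Compounds screened at 10 uM (duplicate) and, if active, titrated to a 20 uM top concentration against insect-cell-expressed CYP2A6. Loss of fluorescent product signal after 0.5 h, relative to acetonitrile baseline, indicates inhibition.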

[18] = molecular target: human CYP1A1, CYP1A1 (gene 1543) (UniProt P04798); assay: NVS_ADME_hCYP1A1: NovaScreen (NVS) CYP450-related Enzyme Activity (ADME) Assay for human CYP1A1 (AID 2283100; active = hit-call score of the fitted dose curve at least 0.9, where 1 is the maximum)
Outline: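 Chemicals were first tested in duplicate at 10 uM, and those passing a 30% inhibition threshold were rerun as concentration series topping at 20 uM. Fluorescence read-out of recombinant enzyme turnover after 1 h, relative to acetonitrile.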

[19] = molecular target: human CYP2B6, CYP2B6 (gene 1555) (UniProt P20813); assay: NVS_ADME_hCYP2B6: NovaScreen (NVS) CYP450-related Enzyme Activity (ADME) Assay for human CYP2B6 (AID 2283101; active = hit-call score of the fitted dose curve at least 0.9, where 1 is the maximum)
Outline: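 Compounds were first screened in duplicate at 10 uM against recombinant enzyme, with the fluorescent product measured after 1 hour. Active compounds were retested over a concentration series. Loss of fluorescence versus acetonitrile control was scored as reduced enzyme activity.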

[20] = molecular target: human CYP1A2, CYP1A2 (gene 1544) (UniProt P05177); assay: NVS_ADME_hCYP1A2: NovaScreen (NVS) CYP450-related Enzyme Activity (ADME) Assay for human CYP1A2 (AID 2283102; active = hit-call score of the fitted dose curve at least 0.9, where 1 is the maximum;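 note: fluorescence from turnover of a fluorogenic substrate by recombinant insect-cell CYP1A2; potency for inhibition since loss of fluorescence marks reduced CYP1A2 activity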)
Outline: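 Enzyme activity of insect-cell-expressed human CYP1A2 measured by fluorescence 0.5 h after compound addition, relative to acetonitrile. Compounds first tested in duplicate at 10 uM, actives followed up in concentration series.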

Measured: AC50

Tumor necrosis factor (Homo sapiens), sequence (P01375 whole entry, looked up): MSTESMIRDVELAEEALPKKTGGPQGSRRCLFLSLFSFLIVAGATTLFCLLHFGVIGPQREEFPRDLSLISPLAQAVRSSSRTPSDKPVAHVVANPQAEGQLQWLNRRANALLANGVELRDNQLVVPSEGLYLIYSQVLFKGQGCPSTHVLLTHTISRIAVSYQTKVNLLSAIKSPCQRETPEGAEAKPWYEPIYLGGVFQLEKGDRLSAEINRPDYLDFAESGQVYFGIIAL
E-selectin (Homo sapiens), sequence (P16581 whole entry, looked up): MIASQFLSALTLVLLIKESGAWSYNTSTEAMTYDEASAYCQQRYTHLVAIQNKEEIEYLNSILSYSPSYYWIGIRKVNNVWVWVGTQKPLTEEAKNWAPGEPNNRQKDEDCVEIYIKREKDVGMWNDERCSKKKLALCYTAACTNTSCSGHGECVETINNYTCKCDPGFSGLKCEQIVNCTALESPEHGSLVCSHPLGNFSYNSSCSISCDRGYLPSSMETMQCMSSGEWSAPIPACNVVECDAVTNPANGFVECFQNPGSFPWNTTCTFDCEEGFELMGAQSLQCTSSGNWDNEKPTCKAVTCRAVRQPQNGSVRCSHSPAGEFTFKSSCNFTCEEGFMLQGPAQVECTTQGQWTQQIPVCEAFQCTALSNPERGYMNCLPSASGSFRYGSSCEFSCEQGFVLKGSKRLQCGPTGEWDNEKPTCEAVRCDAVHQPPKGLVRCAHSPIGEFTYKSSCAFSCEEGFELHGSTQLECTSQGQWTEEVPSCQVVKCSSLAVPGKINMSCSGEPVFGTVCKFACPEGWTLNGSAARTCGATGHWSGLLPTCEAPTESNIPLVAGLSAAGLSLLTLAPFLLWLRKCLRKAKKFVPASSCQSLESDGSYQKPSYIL
human CYP2D6, CYP2D6 (gene 1565), sequence (P10635 whole entry, looked up): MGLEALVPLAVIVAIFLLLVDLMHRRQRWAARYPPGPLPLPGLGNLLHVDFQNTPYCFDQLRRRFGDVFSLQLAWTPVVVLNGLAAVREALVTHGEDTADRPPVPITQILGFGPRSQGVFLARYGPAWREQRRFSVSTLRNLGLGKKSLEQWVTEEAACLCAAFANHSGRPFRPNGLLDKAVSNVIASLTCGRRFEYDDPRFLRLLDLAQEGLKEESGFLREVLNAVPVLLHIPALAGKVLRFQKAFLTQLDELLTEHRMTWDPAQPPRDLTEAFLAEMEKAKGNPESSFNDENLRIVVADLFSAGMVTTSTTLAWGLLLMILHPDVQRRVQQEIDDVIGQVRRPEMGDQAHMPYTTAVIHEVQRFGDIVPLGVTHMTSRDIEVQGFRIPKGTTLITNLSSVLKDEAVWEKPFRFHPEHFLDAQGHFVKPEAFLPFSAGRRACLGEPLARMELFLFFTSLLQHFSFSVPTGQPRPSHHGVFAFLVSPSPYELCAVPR
Cytochrome P450 3A4 (Homo sapiens), sequence (P08684 whole entry, looked up): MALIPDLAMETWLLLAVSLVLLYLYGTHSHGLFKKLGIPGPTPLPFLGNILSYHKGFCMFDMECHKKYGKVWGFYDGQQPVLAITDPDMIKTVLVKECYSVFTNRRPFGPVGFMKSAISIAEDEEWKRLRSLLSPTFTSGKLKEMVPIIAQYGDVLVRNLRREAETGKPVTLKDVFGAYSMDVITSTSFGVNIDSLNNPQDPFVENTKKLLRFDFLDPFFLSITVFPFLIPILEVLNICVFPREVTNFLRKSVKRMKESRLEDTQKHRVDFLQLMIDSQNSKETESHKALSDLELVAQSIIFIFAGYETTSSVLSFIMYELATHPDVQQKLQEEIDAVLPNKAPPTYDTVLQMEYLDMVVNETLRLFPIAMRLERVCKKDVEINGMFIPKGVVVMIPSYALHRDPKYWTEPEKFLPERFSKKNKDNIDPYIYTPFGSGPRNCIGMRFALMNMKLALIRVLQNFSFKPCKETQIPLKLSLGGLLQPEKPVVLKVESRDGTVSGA
human CYP2A6, CYP2A6 (gene 1548), sequence (P11509 whole entry, looked up): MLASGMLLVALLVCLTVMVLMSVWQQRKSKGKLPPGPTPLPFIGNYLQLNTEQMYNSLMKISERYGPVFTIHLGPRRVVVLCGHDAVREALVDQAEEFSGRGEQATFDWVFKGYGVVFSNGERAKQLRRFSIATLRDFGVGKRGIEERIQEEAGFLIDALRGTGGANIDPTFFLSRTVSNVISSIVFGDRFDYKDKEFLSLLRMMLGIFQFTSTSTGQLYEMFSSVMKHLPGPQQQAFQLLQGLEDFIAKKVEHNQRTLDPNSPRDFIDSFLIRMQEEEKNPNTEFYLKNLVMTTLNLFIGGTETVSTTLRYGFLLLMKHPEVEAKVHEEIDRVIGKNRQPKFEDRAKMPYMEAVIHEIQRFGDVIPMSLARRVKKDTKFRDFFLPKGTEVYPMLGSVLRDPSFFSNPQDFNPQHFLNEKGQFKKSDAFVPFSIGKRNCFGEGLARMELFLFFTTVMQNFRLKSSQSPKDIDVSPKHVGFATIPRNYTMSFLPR
human CYP2B6, CYP2B6 (gene 1555), sequence (P20813 whole entry, looked up): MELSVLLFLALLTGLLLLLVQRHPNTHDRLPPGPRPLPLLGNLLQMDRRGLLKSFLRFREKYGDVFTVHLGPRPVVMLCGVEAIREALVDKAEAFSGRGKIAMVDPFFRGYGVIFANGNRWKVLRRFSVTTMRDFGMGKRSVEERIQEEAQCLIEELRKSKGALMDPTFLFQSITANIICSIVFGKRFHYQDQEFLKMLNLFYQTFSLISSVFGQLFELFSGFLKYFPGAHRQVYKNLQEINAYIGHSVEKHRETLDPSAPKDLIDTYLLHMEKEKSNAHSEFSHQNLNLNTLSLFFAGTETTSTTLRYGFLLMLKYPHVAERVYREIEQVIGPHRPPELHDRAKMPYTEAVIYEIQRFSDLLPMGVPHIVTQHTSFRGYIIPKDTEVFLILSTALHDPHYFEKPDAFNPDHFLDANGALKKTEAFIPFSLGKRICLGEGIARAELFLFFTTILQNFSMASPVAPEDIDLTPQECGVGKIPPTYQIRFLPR
human CYP1A1, CYP1A1 (gene 1543), sequence (P04798 whole entry, looked up): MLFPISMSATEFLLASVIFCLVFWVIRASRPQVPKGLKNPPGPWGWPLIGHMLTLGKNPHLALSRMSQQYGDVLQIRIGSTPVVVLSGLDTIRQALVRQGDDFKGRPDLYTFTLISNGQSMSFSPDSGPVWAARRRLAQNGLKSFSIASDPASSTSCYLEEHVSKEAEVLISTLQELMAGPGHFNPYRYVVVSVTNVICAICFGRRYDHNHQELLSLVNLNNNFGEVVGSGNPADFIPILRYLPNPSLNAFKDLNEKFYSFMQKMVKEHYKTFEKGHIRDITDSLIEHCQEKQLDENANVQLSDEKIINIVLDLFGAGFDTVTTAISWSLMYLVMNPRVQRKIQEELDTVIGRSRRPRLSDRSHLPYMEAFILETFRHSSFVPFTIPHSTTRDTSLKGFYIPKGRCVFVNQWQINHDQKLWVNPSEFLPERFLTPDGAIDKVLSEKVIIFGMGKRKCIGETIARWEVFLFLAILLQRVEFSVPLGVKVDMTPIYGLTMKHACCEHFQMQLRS
human CYP1A2, CYP1A2 (gene 1544), sequence (P05177 whole entry, looked up): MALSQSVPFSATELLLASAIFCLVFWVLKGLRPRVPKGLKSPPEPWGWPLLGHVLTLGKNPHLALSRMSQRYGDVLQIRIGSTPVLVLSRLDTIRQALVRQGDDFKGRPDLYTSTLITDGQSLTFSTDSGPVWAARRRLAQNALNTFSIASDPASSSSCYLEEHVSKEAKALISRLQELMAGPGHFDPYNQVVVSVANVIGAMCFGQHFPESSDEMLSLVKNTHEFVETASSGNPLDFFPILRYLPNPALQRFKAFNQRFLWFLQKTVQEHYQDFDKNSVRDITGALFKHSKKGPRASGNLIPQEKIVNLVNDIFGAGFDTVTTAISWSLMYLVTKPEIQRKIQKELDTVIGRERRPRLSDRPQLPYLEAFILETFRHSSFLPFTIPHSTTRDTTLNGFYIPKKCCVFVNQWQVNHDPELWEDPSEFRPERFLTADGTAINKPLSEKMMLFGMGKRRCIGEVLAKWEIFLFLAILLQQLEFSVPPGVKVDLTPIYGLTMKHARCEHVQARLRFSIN
human CYP19A1, CYP19A1 (gene 1588), sequence (P11511 whole entry, looked up): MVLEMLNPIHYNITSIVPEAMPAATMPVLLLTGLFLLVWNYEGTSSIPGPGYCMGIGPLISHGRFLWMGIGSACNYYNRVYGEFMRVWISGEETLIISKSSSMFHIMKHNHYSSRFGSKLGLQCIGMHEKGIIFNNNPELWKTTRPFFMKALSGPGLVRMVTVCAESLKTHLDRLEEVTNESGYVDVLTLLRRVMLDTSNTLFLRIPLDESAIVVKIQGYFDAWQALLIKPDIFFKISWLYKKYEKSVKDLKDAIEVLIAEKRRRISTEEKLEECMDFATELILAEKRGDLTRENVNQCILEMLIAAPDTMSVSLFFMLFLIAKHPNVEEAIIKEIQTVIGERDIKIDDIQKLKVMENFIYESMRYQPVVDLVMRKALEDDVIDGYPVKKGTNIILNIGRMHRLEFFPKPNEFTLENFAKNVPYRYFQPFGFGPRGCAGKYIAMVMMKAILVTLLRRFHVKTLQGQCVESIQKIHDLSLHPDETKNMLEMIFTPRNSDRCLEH

CC1=CC(=O)/C(=C(/C)O)C(=O)O1
not listed: [15] | [16] | [17] | [18] | [19] | [20]
inactive: all other assays above

COc1cccc([C@H](O)C2CCN(CCc3ccc(F)cc3)CC2)c1OC
active: [15] 5.29 µM
not listed: [14] | [16] | [17] | [18] | [19] | [20]
inactive: all other assays above

CC(C)(C)c1csc(-c2cc3cc(OCc4ccccc4CC(=O)O)ccc3o2)n1
inactive: [1] | [10]
active: [2] 17.7 µM | [3] 18.8 µM | [4] 17.9 µM | [5] 19.1 µM | [6] 19.8 µM | [7] 29.9 µM | [8] 32.1 µM | [9] 38.5 µM | [11] 15.5 µM | [12] 20.1 µM | [13] 20 µM

CO[C@H]1/C=C/O[C@@]2(C)Oc3c(C)c(O)c4c(O)c(c(/C=N/N5CCN(C)CC5)c(O)c4c3C2=O)NC(=O)/C(C)=C\C=C\[C@H](C)[C@H](O)[C@@H](C)[C@@H](O)[C@@H](C)[C@H](OC(C)=O)[C@@H]1C
active: [6] 0.64 µM | [10] 9.8 µM | [12] 17.6 µM
not listed: [14] | [15] | [16] | [17] | [18] | [19] | [20]
inactive: all other assays above

CCCOC(=O)c1cc(O)c(O)c(O)c1
active: [7] 29 µM | [8] 14.3 µM | [12] 17 µM
not listed: [14] | [15] | [17] | [18] | [19] | [20]
inactive: all other assays above

NCc1cccc(C2CCN(C(=O)c3ccc(C#Cc4ccccc4F)o3)CC2)c1
active: [1] 28.2 µM | [2] 27.7 µM | [3] 24.6 µM | [4] 17.4 µM | [5] 15.3 µM | [6] 22.1 µM | [7] 28 µM | [8] 23.8 µM | [9] 35.1 µM | [10] 11.9 µM | [11] 15.8 µM | [12] 7.97 µM | [13] 15.2 µM | [17] 17.9 µM | [18] 7.2 µM | [19] 5.71 µM | [20] 6.43 µM | [15] 6.76 µM | [16] 10 µM

O=c1ccc2ccccc2o1
not listed: [14] | [15] | [16] | [17] | [18] | [19] | [20]
inactive: all other assays above
